HT1080-NT tox: kills 2HG-producing HT-1080-NT fibrosarcoma cells; HT-1080-NT fibrosarcoma viability, CellTiter-Glo ATP luminescence, 48 h; actives 1.6% (n = 360,000); Potency, µM (titrated, usually from 46.1 µM), inactives show at the highest dose activity, negative = less viability, usual class: cytotoxic;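 also: NT is the 2HG producing partner of a matched IDH1 knockdown line; potency is read from the fitted curve at half-maximal effect; 0% = DMSO-treated cells and -100% = media-only wells without cells; nearly all actives have a fitted effect of over 55% in size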
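Viability of the 2HG-overproducing fibrosarcoma line after 48 hours of compound exposure at 37 degrees C was determined by luminescence with CellTiter-Glo, and concentration-effect curves were then fitted and categorized.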
IL1B secr inh: inflammasome signaling inhibition, IL-1 beta readout; actives 4.7% (n = 360,000); THP-1 LPS/ATP IL-1B secretion, AlphaLISA, 16 h; hits give low values; activity change, % at 57.5 µM; in the data active = activity change below about -50%; inconclusive = mostly about -30% to -49%
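Secreted IL-1B measured by AlphaLISA bead assay after 16 h compound exposure of THP-1 cells; compounds (final up to 57.5 uM) added 1 h before LPS (250 ng/mL) and ATP (1.25 mM) stimulation; lower signal means less secretion.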
KB-3-1 cytotox: KB-3-1 parental cell cytotoxicity; Potency, µM (series often up to 46.1 µM), most hits filed as cytotoxic; KB-3-1 viability, CellTiter-Glo ATP luminescence, 72 h; actives 1.4% (n = 400,000); also: potency is read from the fitted curve at half-maximal effect; nearly all actives have a fitted effect of over 60% in size
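KB-3-1 cells, DMEM (no phenol red) + 10% FBS; compound by pin transfer, 72 h, 37 °C. Readout: CellTiter-Glo luminescence after 10 min. Data normalized, curve-fitted.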
KB-V1 cytotox: KB-V1 MDR subline cytotoxicity; KB-V1 MDR cells viability, CellTiter-Glo, 72 h; Potency, µM (doses to about 46.1 µM), most hits filed as cytotoxic; actives 3.4% (n = 400,000); also: potency is read from the fitted curve at half-maximal effect; nearly all actives have a fitted effect of over 60% in size
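Cytotoxicity via CellTiter-Glo luminescence after 72 h compound exposure at 37 degrees C. Cells: drug-selected KB-V1 line, DMEM phenol-red free plus 10% FBS. Compounds tested at multiple concentrations; normalized data fitted to concentration-effect curves.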
HT1080 IDH1KD tx: toxicity to HT-1080 IDH1 knockdown cells (counter line); actives 2% (n = 360,000); AID 686971; Potency, µM (series often up to 46.1 µM), for the others: at the top dose activity, negative = toxicity, actives largely listed as cytotoxic; HT-1080 IDH1 knockdown viability, ATP luminescence, 48 h;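 also: potency is read from the fitted curve at half-maximal effect; 0% = DMSO wells and -100% = cell-free medium wells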
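Cytotoxicity counter-line: IDH1KD HT-1080, 48 h, CellTiter-Glo. Curves classed by r2, magnitude and activity.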
* marks the source's active call; other numbers are inactive results; i = inactive; u = inconclusive; x = not tested or not shown; ! = repeats disagree. Shown are actives, neighbours in structure and some others; about 8.8% of the full set was active somewhere. Unless noted, calls follow the shape of the dose curve; as a rule, active = well fitted curve in the direction sought with a large enough effect; inconclusive = small, poorly fitted or top-dose-only effect, or another doubt; inactive = no such curve, though single readings can be large; an effect the other way counts as inactive or inconclusive. Unless noted, % is scaled to controls: 0 for no effect and ±100 for the full control effect.

SMILES | HT1080-NT tox | IL1B secr inh | KB-3-1 cytotox | KB-V1 cytotox | HT1080 IDH1KD tx
Cc1ccc(NC(=O)Cn2nc(C(F)(F)F)c3c2CCC3)cc1C | x | x | i | i | x
COc1ccc(S(=O)(=O)N2CCC[C@H]2C(=O)N2CCC[C@H]2C(=O)NCc2ccc(F)cc2F)cc1C | u | 18.5 | i | i | u
Cc1ccc(CN(C)C(=O)CSc2nnc3n2CCCCC3)c(C)c1 | -5.5% | 0.0 | i | 14.6µM* | -4.5%
CCC(C)NCCOCCOc1ccc(Cl)c2ccccc12 (stereo not drawn) | 16.4µM* | -103.7* | u | u | 20.6µM*
CCCCN(CCCC)CCCNC(=O)Cn1cc2c(n1)-c1c(oc(C(=O)N3CCCC3)c1C)CC2 | 0.0% | u | i | i | -5.5%
COc1ccc(C2c3c(-c4ccccc4)n[nH]c3C(=O)N2c2ccc(C(=O)O)cc2)c(OC)c1 (stereo not drawn) | x | x | i | u | x
C#CCOCCOCCOCCNc1nc(N2CCN(C(=O)CCCCCCCCCCNC(=O)[C@H](CCCCN)n3cc(CCCC(=O)O)nn3)CC2)nc(N2CCN(C(=O)CCCCCCCCCCNC(=O)[C@H](CCCCN)n3cc(CCCC(=O)O)nn3)CC2)n1 | 3.4% | -3.5 | i | i | -25.2%
CCOC(=O)C1(CCOc2ccccc2)CCN(Cc2ccc(COC)o2)CC1 | -5.7% | -57.1* | i | i | -7.8%
COc1ccc(N2CCN(S(=O)(=O)CCNC(=O)COc3ccc(Cl)cc3)CC2)cc1 | -8.5% | -14.3 | i | i | -21.9%
CCOC(=O)C1=C(c2ccccc2)NC(SCC(=O)Nc2cccc(C)c2)=C(C#N)C1c1ccco1 (stereo not drawn) | u | -7.1 | i | 14.6µM* | u
CCOCCCn1c(=N)c(C(=O)NCc2ccco2)cc2c(=O)n3ccccc3nc21 | x | x | i | i | x
COc1cccc(/C=C2/SC(=S)N(CCCC(=O)Nc3ccc(O)cc3)C2=O)c1 | u | -84.8* | i | u | u
COc1ccc(Cc2[nH]n3c(=O)cc(C(C)C)nc3c2-c2ccccc2)cc1 | u | 73.3 | 10.3µM* | i | u
CC(C(=O)NCCN1C(=O)S/C(=C\c2cccnc2)C1=O)N1C(=O)c2ccccc2C1=O (stereo not drawn) | -1.6% | 5.5 | i | i | -0.5%
CCCCCOc1ccc2oc(=O)c3c(c2c1)CCCN3C(=O)CN1CCCC(C(=O)OCC)C1 (stereo not drawn) | u | -23.8 | u | u | 23.1µM*
O=C(NCCCCCCCN1CCCCCCC1)C(C1CCCCC1)C1CCCCC1 | -16.0% | -81.6* | u | 3.26µM* | u
O=C(/C=C\c1ccc2c(c1)OCO2)Nc1c2c(nn1-c1ccc(Cl)cc1)CSC2 | -24.1% | -1.4 | i | i | -26.0%
O=C(/C=C/c1ccco1)NC(=S)Nc1cccc([N+](=O)[O-])c1 | 20.6µM* | -6.7 | u | u | 13µM*
COc1ccc(-c2cc(C)no2)cc1S(=O)(=O)Nc1cccc(C)c1 | -18.0% | 10.8 | i | i | u
COc1cc(OC)cc(C(=O)Nn2cc(C(=O)Nc3c(F)cccc3F)c3ccccc3c2=O)c1 | -0.8% | -28.0 | i | i | -10.1%
CCOc1ccc(S(=O)(=O)N2CCC(C(=O)N3CCCCCC3)CC2)cc1C | 0.1% | -52.0* | i | u | -2.3%
CCOC(=O)c1ccc(NC(=O)Cn2ncc3c(C)n(Cc4ccccc4F)c(C)c3c2=O)cc1 | x | x | i | i | x
Cc1ccc(S(=O)(=O)Nc2ccc3c(c2)CCCN3C(=O)c2cccs2)cc1 | x | x | i | i | x
Cc1ccc(OCCNc2ccc(C(F)(F)F)cc2[N+](=O)[O-])cc1 | 9.2% | -1.9 | i | i | 18.0%
C[C@@H]1C(c2cccc(Cl)c2)=NN(c2ccc(Br)cc2)[C@H]1C(=O)N1CCOC1=O | u | -51.3* | i | i | u
SMILES | HT1080-NT tox | IL1B secr inh | KB-3-1 cytotox | KB-V1 cytotox | HT1080 IDH1KD tx
CC(C)Oc1ccc(CN2CCCC(CO)(Cc3ccccc3)C2)cc1CO (stereo not drawn) | -22.9% | -53.7* | i | i | -16.2%
Cc1cc(C)n(-c2nc3cc(Cl)c(Cl)cc3nc2Nc2ccc(F)cc2C)n1 | x | x | i | u | x
Cc1ccccc1NS(=O)(=O)c1cc(C(=O)N2CCCC2)ccc1C | -8.7% | -7.4 | i | i | -11.4%
CCOC(=O)C1=C(C)C(c2ccccc2OC)NC(=S)N1 (stereo not drawn) | -4.9% | -11.7 | i | 23.1µM* | -2.2%
COc1c(C=O)c2c(c(OC)c1OC)-c1ccc(OC)c(=O)cc1C(NC(C)=O)CC2 (stereo not drawn) | 0.0052µM* | 0.0 | 0.0092µM* | u | u
C=C1C(=O)O[C@H]2C[C@]3(C)C([C@@H](OC(=O)/C(C)=C/C)[C@H]12)[C@](C)(O)CC[C@H]3O (stereo partly drawn) | u | -58.2* | i | i | u
COc1ccc(/C(C)=N/NC(=O)C(NC(=O)c2ccccc2)c2n[nH]c(=O)c3ccccc23)c(OC)c1 (stereo not drawn) | -3.3% | 27.0 | i | i | -7.4%
C=CCOc1ccccc1CN(C(=O)CCl)c1ccc2c(c1)OCO2 | 3.66µM* | -106.0* | u | u | 2.59µM*
O=C(/C=C/c1ccccc1O)c1ccco1 | u | -14.4 | u | u | u
CC1Cc2cc(S(=O)(=O)NCc3ccccc3Cl)ccc2N1C(=O)C1CCC1 (stereo not drawn) | x | x | 23.1µM* | u | x
COc1ccc(OCc2nnc3n2N=C(c2ccccc2)CS3)cc1 | x | x | i | i | x
CC(C)(C)NCC(O)CON=C1c2ccccc2-c2ccccc21 (stereo not drawn) | 18.4µM* | -98.4* | u | u | 14.6µM*
CC(=O)OC(/C(O)=C(\C#N)c1nc2ccccc2[nH]1)c1ccccc1 (stereo not drawn) | 8.91µM* | 6.5 | i | i | u
CCCCCCN1C[C@H](n2cc(-c3ccc(F)cc3)nn2)[C@@H](O)C[C@@H]1c1ccccc1 | 6.6% | 12.4 | i | i | 14.5%
COc1ccccc1-c1nnc2sc(-c3ccc(N(C)C)cc3)nn12 | 0.92µM* | -1.2 | 0.291µM* | 0.058µM* | 0.517µM*
Cc1cc(C)n(CC(O)Cn2c3ccccc3c3ccccc32)c(=O)n1 (stereo not drawn) | 3.6% | u | i | i | -19.2%
O=C(Nc1nc2c(s1)CCCC2)c1ccc(Br)s1 | u | -93.0* | 16.4µM* | 5.17µM* | u
Cn1c(=O)c2sc3c(c2n(CC(=O)Nc2ccccc2)c1=O)COC(C)(C)C3 | 7.9% | 39.0 | i | i | 15.8%
CCCCC1Cc2[nH]c(=S)[nH]c(=O)c2C(c2ccc3ccccc3c2)O1 (stereo not drawn) | u | 19.7 | i | i | u
Cc1ccc(C2=NNC(C(O)C(O)C(O)C(O)CO)S2)cc1 (stereo not drawn) | 20.0% | 0.0 | i | i | 10.2%
